# From PubChem BioAssay AID999 (SRMLSC, 2007)
# Values without a mark were called inactive. Calls of active or inactive are those of the source.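 The calls were made as follows: active = viability at or below 21.59%, 3 SD under the median of tested compounds; inactive = the rest.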
# Assay: growth suppression of PTEN-null HCT116 cells, cell-based, validation, diverse DP compound set (AID 999);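 also: 100% = median luminescence of untreated cell control wells and 0% = no signal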
# Conditions: CellTiter-Glo, 60 h, at 10 µM, active compounds read low
row,SMILES,viability
1,Nc1c(N=Nc2ccc(-c3ccc(N=Nc4cc(S(=O)(=O)O)c5ccccc5c4N)cc3)cc2)cc(S(=O)(=O)O)c2ccccc12,86.5%
2,O=c1c(-c2ccc(O)cc2)coc2cc(O)ccc12,89.7%
3,COc1cc(Cc2cnc(N)nc2N)cc(OC)c1OC,102%
4,COc1ccc(CC(N)C(=O)N[C@H]2[C@@H](O)[C@H](n3cnc4c(N(C)C)ncnc43)O[C@@H]2CO)cc1 (stereo not given in full),5.97% (active)
5,O=c1[nH]cc(F)c(=O)[nH]1,58.9%
6,COc1ccc(CCN(C)CCCC(C#N)(c2ccc(OC)c(OC)c2)C(C)C)cc1OC (stereo not given),85.1%
7,COc1ccc(/C=C/c2cc(OC)cc(=O)o2)cc1,85.2%
8,C[C@]12CC[C@@H]3c4ccc(O)cc4CC[C@H]3[C@@H]1CC[C@H]2O,93.3%
9,CC(C)C[C@@H](NC(=O)[C@@H](O)[C@H](N)Cc1ccccc1)C(=O)O,94.5%
10,Cc1cc2c(C(C)C)c(O)c(O)c(C=O)c2c(O)c1-c1c(C)cc2c(C(C)C)c(O)c(O)c(C=O)c2c1O,13% (active)
11,CC12CC3(O)OC(O1)C1(COC(=O)c4ccccc4)[C@@H]3CC21O[C@@H]1O[C@H](CO)[C@@H](O)[C@H](O)[C@H]1O,95.3%
12,COc1ccc(Cl)cc1C(=O)NCCc1ccc(S(=O)(=O)NC(=O)NC2CCCCC2)cc1,107%
13,CC1(C)CCC[C@@](C)([C@H]2CC[C@]3(C)[C@@H]2[C@H](O)C[C@@H]2[C@@]4(C)CC[C@H](O)C(C)(C)[C@@H]4[C@@H](O)C[C@]23C)O1,100%
14,COc1ccc2cc3[n+](cc2c1OC)CCc1cc2c(cc1-3)OCO2,82.9%
15,C[C@H](CCC(=O)O)[C@H]1CC[C@H]2[C@@H]3CC[C@@H]4C[C@H](O)CC[C@]4(C)[C@H]3CC[C@]12C,97.2%
16,C[C@H](CS)C(=O)N1CCC[C@H]1C(=O)O,93.9%
17,C[C@@H]1C[C@@H]([C@@H](C)CC2CC(=O)NC(=O)C2)C(=O)[C@@H](C)C1,30.2%
18,CC1COC2=C1C(=O)C(=O)c1c2ccc2c1CCCC2(C)C (stereo not given),17.8% (active)
19,C=C1C(=O)[C@]23[C@H](O)[C@H]1CC[C@H]2[C@@]12COC3(O)[C@H](O)[C@@H]1C(C)(C)CC[C@@H]2O,76.4%
20,CCCCCCCCCCCCCCCC(=O)OCC(O)C1OC(=O)C(O)=C1O (stereo not given),101%
21,COc1ccc(C2CNC(=O)C2)cc1OC1CCCC1 (stereo not given),96.5%
22,CC1=C(/C=C/C(C)=C/C=C/C(C)=C/C=C/C=C(C)/C=C/C=C(C)/C=C/C(=O)[C@]2(C)C[C@@H](O)CC2(C)C)C(C)(C)C[C@H](O)C1,80.7%
23,COc1ccc(CCN(C)CCCN2CCc3cc(OC)c(OC)cc3CC2=O)cc1OC,97.1%
24,CC1=C(/C=C/C(C)=C/C=C/C(C)=C/C(=O)O)C(C)(C)CCC1,93.7%
25,[O][C@H]1[C@@H](O)[C@@H](CO)O[C@@H](O[C@@H]2[C@@H]3OC[C@H]2O[C@H](O[C@@H]2[C@@H](O)[C@H](C[C@@H]4[C@@H]5OC[C@H]4O[CH][C@@H]5O)O[C@H](CO)[C@@H]2OS(=O)(=O)O)[C@@H]3OS(=O)(=O)O)[C@@H]1O,100%
26,O=C(O)c1cc(=O)c2c(OCC(O)COc3cccc4oc(C(=O)O)cc(=O)c34)cccc2o1,98.8%
27,O=c1c(O)c(-c2ccc(O)c(O)c2)oc2cc(O)cc(O)c12,72.4%
28,O=C(c1ccc(F)cc1)C1CCN(CCn2c(=O)[nH]c3ccccc3c2=O)CC1,94.8%
29,C[C@@H]1CC[C@]2(C(=O)O)CC[C@]3(C)C(=CCC4[C@@]5(C)C[C@@H](O)[C@H](O)[C@@](C)(CO)C5[C@H](O)C[C@]43C)C2[C@H]1C (stereo not given in full),84.7%
30,COC(=O)c1cc2c(s1)-c1ccccc1OC2,97.4%
